Only some compounds are listed: those with a hit (about 4.1% of all), similar ones and a draw of the others.
Anthrax LF prot: anthrax lethal factor protease inhibition. P15917. multiplex microsphere protease cleavage assay, LF. inhibition, % at 10 µM. actives 0.12% (n = 360,000). AID 588501
Target sequence (P15917 whole entry, looked up): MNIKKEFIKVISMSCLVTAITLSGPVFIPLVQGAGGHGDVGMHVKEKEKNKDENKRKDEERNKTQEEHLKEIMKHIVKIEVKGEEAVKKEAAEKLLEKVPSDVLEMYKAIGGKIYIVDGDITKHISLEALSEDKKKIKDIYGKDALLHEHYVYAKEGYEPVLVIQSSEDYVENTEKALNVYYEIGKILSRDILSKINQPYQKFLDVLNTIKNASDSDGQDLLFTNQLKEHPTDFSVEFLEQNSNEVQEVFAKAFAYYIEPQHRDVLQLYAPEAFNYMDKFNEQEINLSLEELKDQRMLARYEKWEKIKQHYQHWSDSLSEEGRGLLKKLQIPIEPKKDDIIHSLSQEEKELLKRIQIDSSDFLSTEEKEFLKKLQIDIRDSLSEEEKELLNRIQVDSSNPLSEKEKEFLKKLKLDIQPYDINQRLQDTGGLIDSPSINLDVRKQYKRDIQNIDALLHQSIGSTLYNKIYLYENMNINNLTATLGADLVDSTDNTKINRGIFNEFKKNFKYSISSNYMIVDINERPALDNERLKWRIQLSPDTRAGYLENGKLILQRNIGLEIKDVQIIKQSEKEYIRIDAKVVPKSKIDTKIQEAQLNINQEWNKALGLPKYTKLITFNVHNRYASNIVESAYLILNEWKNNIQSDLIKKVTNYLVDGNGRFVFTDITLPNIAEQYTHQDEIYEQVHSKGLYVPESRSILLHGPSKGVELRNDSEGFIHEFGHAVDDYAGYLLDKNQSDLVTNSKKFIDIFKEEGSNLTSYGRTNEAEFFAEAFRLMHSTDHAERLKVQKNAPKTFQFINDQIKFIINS
Bead autofluor: flagged as autofluorescent in microsphere protease counterscreen; compound autofluorescence counterscreen, microsphere flow cytometry; stronger effect = higher value; fluorescence intensity (no concentration beside the values); actives 3.1% (n = 360,000); in the data active = fluorescence intensity above about 16000; inconclusive = no clear call, values can overlap the other calls
BoNT-A LC inh2: BoNT A light chain protease inhibition; actives 0.17% (n = 360,000); inhibition, % at 10 µM; multiplex microsphere protease substrate cleavage, flow cytometry
MazEF act: MazEF (E. coli) toxin RNase activation. P0AE70. FAM/BHQ RNA-DNA oligo cleavage fluorescence, 5 h. AID 504720. actives 0.32% (n = 350,000). activation, % at 20 µM; in the data active = activation above about 50%
BoNT F protease: inhibitors of Botulinum neurotoxin F light chain protease. inhibition, % at 10 µM. actives 0.22% (n = 360,000). Multiplex microsphere protease cleavage assay, flow cytometry; in the data active = inhibition above about 35%, passing the limit was not always enough; inconclusive = no clear call, values can overlap the other calls
VHR inh abs: DUSP3 (human) phosphatase inhibition; AID 1654; recombinant VHR phosphatase, pNPP absorbance; P51452; inhibition, % at 13.3 µM; actives 0.52% (n = 290,000); in the data active = inhibition above about 50%
A number is an active result. Cut-off read from the data, not from the text of the source, unless noted: active = inhibition above about 30%; inconclusive = no clear call, values can overlap the other calls; inactive = below that.

`CC1(c2ccccc2)CC(C)(C)N2C(=O)C3(C(C#N)=C(N)Oc4cc(O)ccc43)c3cccc1c32` (configuration not stated) gave Anthrax LF prot inactive, Bead autofluor inactive, BoNT-A LC inh2 inactive, MazEF act inactive, BoNT F protease inactive and VHR inh abs inactive.
Screening COC(=O)CSc1nnc(C)n1-c1cccc(C#N)c1 returned Anthrax LF prot inactive, Bead autofluor 17539, BoNT-A LC inh2 inactive, MazEF act inactive, BoNT F protease inactive and VHR inh abs inactive.
O=C(Cc1cccc(NC(=O)C2CCCN(C(=O)C3CC3)C2)c1)Nc1cccc(C(=O)N2CCOCC2)c1 (configuration not stated) was read as Anthrax LF prot inactive, Bead autofluor inactive, BoNT-A LC inh2 inactive, MazEF act inactive and BoNT F protease inactive.
For CS(=O)(=O)c1ccccc1C(=O)N(CCC1=CCCCC1)c1c(N)n(Cc2ccccc2)c(=O)[nH]c1=O the results were Anthrax LF prot inactive, Bead autofluor inactive, BoNT-A LC inh2 inactive, MazEF act inactive and BoNT F protease inactive.
Screening COC(=O)c1cccnc1-n1c(=O)c2cccnc2n(Cc2ccc(Cl)cc2)c1=O returned Anthrax LF prot inactive, Bead autofluor 22186, BoNT-A LC inh2 inactive, MazEF act inactive, BoNT F protease inactive and VHR inh abs inactive.
N#Cc1ccc(NC(=O)COC(=O)c2cccc(S(=O)(=O)N3CCCC3)c2)cc1 was read as Anthrax LF prot inactive, Bead autofluor inactive, BoNT-A LC inh2 inactive, MazEF act inactive and BoNT F protease inactive.
CNC(=O)/C(C#N)=C/c1ccc(-c2nc3ccccc3s2)o1 was read as Anthrax LF prot inactive, Bead autofluor inactive, BoNT-A LC inh2 inactive, MazEF act 94, BoNT F protease inactive and VHR inh abs inactive.
`CCS(=O)c1ccccc1C(=O)OCC(=O)Nc1cccc(S(=O)(=O)N2CCCCC2)c1` (configuration not stated) gave Anthrax LF prot inactive, Bead autofluor inactive, BoNT-A LC inh2 inactive, MazEF act inactive and BoNT F protease inactive.
`O=C(Cc1ccc(F)cc1)Nc1ccc(Cl)cn1` gave Anthrax LF prot inactive, Bead autofluor inactive, BoNT-A LC inh2 inactive, MazEF act inactive, BoNT F protease inactive and VHR inh abs 60.
For Cc1cc2nc(NC(=O)C3(C)CCN3C(=O)C(C)C)[nH]c2cc1C (configuration not stated) the results were Anthrax LF prot inactive, Bead autofluor inactive, BoNT-A LC inh2 inactive and BoNT F protease inactive.
COc1ccc(CC(=O)N2CCN(c3ccccn3)CC2)cc1OC was read as Anthrax LF prot inactive, Bead autofluor inactive, BoNT-A LC inh2 inactive, MazEF act inactive, BoNT F protease inactive and VHR inh abs inactive.
`CCCc1ccc(OCc2ccc(C(=O)N3CCN(c4ccccn4)CC3)o2)c(OC)c1` gave Anthrax LF prot inactive, Bead autofluor 23006, BoNT-A LC inh2 inconclusive, MazEF act inactive, BoNT F protease inactive and VHR inh abs inactive.
CNc1n[nH]c(-c2ccccc2)n1 was read as Anthrax LF prot inactive, Bead autofluor inactive, BoNT-A LC inh2 inactive, MazEF act inactive and BoNT F protease inactive.
CC1CCCN(C(=O)Cn2c(-c3nonc3N)nc3ccccc32)C1 (configuration not stated) was read as Anthrax LF prot inactive, Bead autofluor 18146, BoNT-A LC inh2 inactive, MazEF act inactive, BoNT F protease inactive and VHR inh abs inactive.
Cc1ccccc1NC(=O)C(C)SCc1ccccc1 (configuration not stated) was read as Anthrax LF prot inactive, Bead autofluor inactive, BoNT-A LC inh2 inconclusive, MazEF act inactive, BoNT F protease inconclusive and VHR inh abs 52.0.
`CC1CCN(S(=O)(=O)c2ccc(NC(=O)C3CCCCC3C(=O)O)cc2)CC1` (configuration not stated) gave Anthrax LF prot inactive, Bead autofluor inactive, BoNT-A LC inh2 inactive, MazEF act inactive and BoNT F protease inactive.
`CCN(CC)CCN1C(=O)C(=O)/C(=C(/O)c2c(C)[nH]c(C(=O)OC)c2C)C1c1cccc(OC)c1` (configuration not stated) gave Anthrax LF prot inactive, Bead autofluor 18213, BoNT-A LC inh2 inactive, MazEF act inactive, BoNT F protease inactive and VHR inh abs inactive.
O=C1C=Cc2cccc3ccc(O)c1c23 was read as Anthrax LF prot 38, Bead autofluor inactive, BoNT-A LC inh2 61, MazEF act inactive and BoNT F protease inactive.
